Results: PubChem BioAssay AID1159580 (chemical genetic matrix, 2015)
In all, about 5,500 compounds went through this assay and about 2,000 (36%) were called active. Roughly 18% stayed inconclusive and do not appear here. Cut-off read from the data, not from the text of the source: active = normalized growth mostly below about 0.91 (no sharp cut-off); inconclusive = no clear call, values can overlap the other calls; inactive = mostly above about 0.92. The list shows a part of the results.

Assay: chemical genetic growth profiling, strain panel (AID 1159580);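 note: tested at 20 µM; growth read once vehicle control cultures reached saturation at 30 °C; 1 = growth at the plate median or of vehicle wells; lower values mean less growth of the strain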
Conditions: growth OD

Measured: normalized growth

O=c1[nH]cnc2nc[nH]c12
inactive: S. cerevisiae deletion strains, locus YJR066W, strain TOR1, active compounds read low 0.979 | S. cerevisiae deletion strains, locus YJR075W, strain HOC1, active compounds read low 1.01 | S. cerevisiae deletion strains, locus YKL009W, strain mrt4, active compounds read low 0.974 | S. cerevisiae deletion strains, locus YKL068W, active compounds read low 1.02 | S. cerevisiae deletion strains, locus YKL085W, strain MDH1 (second series), active compounds read low 0.984 | S. cerevisiae deletion strains, locus YKL085W, strain MDH1, active compounds read low 0.984 | S. cerevisiae deletion strains, locus YKL160W, strain elf1, active compounds read low 1.01 | S. cerevisiae deletion strains, locus YKR001C, strain vps1, active compounds read low 0.975 | S. cerevisiae deletion strains, locus YKR026C, strain gcn3, active compounds read low 1.02 | S. cerevisiae deletion strains, locus YKR091W, strain srl3, active compounds read low 1.02 | S. cerevisiae deletion strains, locus YLL001W, strain dnm1, active compounds read low 1.01 | S. cerevisiae deletion strains, locus YLL026W, active compounds read low 1.02 | S. cerevisiae deletion strains, locus YLL041C, strain sdh2, active compounds read low 1.02 | S. cerevisiae deletion strains, locus YLR027C, strain aat2, active compounds read low 1.01 | S. cerevisiae deletion strains, locus YLR039C, strain RIC1, active compounds read low 1.01 | S. cerevisiae deletion strains, locus YLR058C, strain SHM2, active compounds read low 1 | S. cerevisiae deletion strains, locus YLR102C, strain apc9, active compounds read low 0.979 | S. cerevisiae deletion strains, locus YLR113W, strain HOG1, active compounds read low 1.01 | S. cerevisiae deletion strains, locus YLR221C, strain rsa3, active compounds read low 1.02 | S. cerevisiae deletion strains, locus YLR258W, strain gsy2, active compounds read low 1.01 | S. cerevisiae deletion strains, locus YLR262C, strain YPT6 (second series), active compounds read low 1.02 | S. cerevisiae deletion strains, locus YLR262C, strain YPT6, active compounds read low 0.991 | S. cerevisiae deletion strains, locus YLR268W, strain sec22, active compounds read low 0.971 | S. cerevisiae deletion strains, locus YLR320W, strain mms22, active compounds read low 1.03 | S. cerevisiae deletion strains, locus YLR330W, strain CHS5, active compounds read low 0.998 | S. cerevisiae deletion strains, locus YLR342W, strain FKS1 (second series), active compounds read low 0.975 | S. cerevisiae deletion strains, locus YLR342W, strain FKS1, active compounds read low 1.02 | S. cerevisiae deletion strains, locus YLR357W, strain rsc2, active compounds read low 1.04 | S. cerevisiae deletion strains, locus YLR370C, strain arc18, active compounds read low 1 | S. cerevisiae deletion strains, locus YLR371W, strain rom2, active compounds read low 0.962 | S. cerevisiae deletion strains, locus YLR384C, strain iki3, active compounds read low 1 | S. cerevisiae deletion strains, locus YLR418C, strain cdc73, active compounds read low 0.994 | S. cerevisiae deletion strains, locus YML016C, strain PPZ1, active compounds read low 0.995 | S. cerevisiae deletion strains, locus YML032C, strain rad52, active compounds read low 0.988 | S. cerevisiae deletion strains, locus YML120C, strain ndi1, active compounds read low 1.01 | S. cerevisiae deletion strains, locus YML124C, strain tub3, active compounds read low 0.978 | S. cerevisiae deletion strains, locus YMR058W, strain fet3, active compounds read low 1.02 | S. cerevisiae deletion strains, locus YMR078C, strain ctf18, active compounds read low 0.997 | S. cerevisiae deletion strains, locus YMR125W, strain sto1, active compounds read low 1.01 | S. cerevisiae deletion strains, locus YMR129W, active compounds read low 1.01 | S. cerevisiae deletion strains, locus YMR205C, strain PFK2, active compounds read low 1.02 | S. cerevisiae deletion strains, locus YMR223W, strain ubp8, active compounds read low 0.985 | S. cerevisiae deletion strains, locus YMR231W, strain pep5, active compounds read low 0.987 | S. cerevisiae deletion strains, locus YMR263W, strain SAP30, active compounds read low 0.999 | S. cerevisiae deletion strains, locus YMR307W, strain GAS1, active compounds read low 1.02 | S. cerevisiae deletion strains, locus YNL067W, strain RPL9B, active compounds read low 1.02 | S. cerevisiae deletion strains, locus YNL071W, strain lat1, active compounds read low 1.01 | S. cerevisiae deletion strains, locus YNL153C, strain GIM3, active compounds read low 1.02 | S. cerevisiae deletion strains, locus YNL183C, strain NPR1, active compounds read low 0.978 | S. cerevisiae deletion strains, locus YNL209W, strain ssb2, active compounds read low 1.02 | S. cerevisiae deletion strains, locus YNL233W, strain BNI4, active compounds read low 0.999 | S. cerevisiae deletion strains, locus YNL248C, strain rpa49, active compounds read low 1.02 | S. cerevisiae deletion strains, locus YNL250W, strain rad50, active compounds read low 0.977 | S. cerevisiae deletion strains, locus YNL271C, strain bni1, active compounds read low 0.978 | S. cerevisiae deletion strains, locus YNL298W, strain CLA4, active compounds read low 1 | S. cerevisiae deletion strains, locus YNL307C, strain MCK1, active compounds read low 0.982 | S. cerevisiae deletion strains, locus YNL322C, strain KRE1 (second series), active compounds read low 1.02 | S. cerevisiae deletion strains, locus YNL322C, strain KRE1, active compounds read low 1.01 | S. cerevisiae deletion strains, locus YNR049C, strain mso1, active compounds read low 1.03 | S. cerevisiae deletion strains, locus YNR052C, strain pop2, active compounds read low 0.978 | S. cerevisiae deletion strains, locus YOL012C, strain htz1 1.01 | S. cerevisiae deletion strains, locus YOL147C, strain pex11, active compounds read low 0.98 | S. cerevisiae deletion strains, locus YOR001W, strain rrp6, active compounds read low 1.02 | S. cerevisiae deletion strains, locus YOR061W, strain CKA2, active compounds read low 0.99 | S. cerevisiae deletion strains, locus YOR069W, strain VPS5, active compounds read low 0.988 | S. cerevisiae deletion strains, locus YOR070C, strain gyp1, active compounds read low 1.01 | S. cerevisiae deletion strains, locus YOR080W, strain dia2, active compounds read low 1.03 | S. cerevisiae deletion strains, locus YOR083W, strain WHI5, active compounds read low 1.01 | S. cerevisiae deletion strains, locus YOR106W, strain vam3, active compounds read low 1.01 | S. cerevisiae deletion strains, locus YOR136W, strain idh2, active compounds read low 0.973 | S. cerevisiae deletion strains, locus YOR144C, strain elg1, active compounds read low 0.989 | S. cerevisiae deletion strains, locus YOR184W, strain ser1, active compounds read low 0.98 | S. cerevisiae deletion strains, locus YOR231W, strain MKK1, active compounds read low 1.02 | S. cerevisiae deletion strains, locus YOR265W, strain rbl2, active compounds read low 1.03 | S. cerevisiae deletion strains, locus YOR270C, strain vph1, active compounds read low 1.11 | S. cerevisiae deletion strains, locus YOR290C, strain snf2, active compounds read low 1 | S. cerevisiae deletion strains, locus YOR316C, strain cot1, active compounds read low 0.989 | S. cerevisiae deletion strains, locus YPL051W, strain arl3, active compounds read low 1.03 | S. cerevisiae deletion strains, locus YPL055C, strain LGE1, active compounds read low 1.03 | S. cerevisiae deletion strains, locus YPL078C, strain atp4, active compounds read low 1.02 | S. cerevisiae deletion strains, locus YPL106C, strain sse1, active compounds read low 0.994 | S. cerevisiae deletion strains, locus YPL240C, strain hsp82, active compounds read low 1.01 | S. cerevisiae deletion strains, locus YPL256C, strain CLN2, active compounds read low 0.996 | S. cerevisiae deletion strains, locus YPR119W, strain clb2, active compounds read low 0.99 | S. cerevisiae deletion strains, locus YPR141C, strain kar3, active compounds read low 0.977 | S. cerevisiae deletion strains, locus YPR163C, strain tif3, active compounds read low 0.988 | S. cerevisiae deletion strains, locus YPR167C, strain met16, active compounds read low 0.965 | S. cerevisiae deletion strains, strain wtn01, active compounds read low 0.975 | S. cerevisiae strains, strain wild type, active compounds read low 1
